PubChem BioAssay AID651636 (Sanford-Burnham Center for Chemical Genomics, 2012)
The campaign covered roughly 360,000 compounds. About 3,000 (0.83%) were called active. Cut-off read from the data, not from the text of the source: active = inhibition above about 38%; inactive = the rest. The full list was thinned out, with actives kept by preference.

Each compound was assayed against G-protein coupled receptor 183 (Homo sapiens) (UniProt P32249) (assay: EBI2 receptor antagonists, beta-arrestin recruitment, primary screen, cell-based, luminescence, 7a,25-OHC stimulation, uHTS (AID 651636;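 note: enzyme fragment complementation signal reports receptor beta-arrestin coupling in cells; 0% = agonist plus DMSO wells and 100% = wells without agonist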)). Conditions: 7a,25-OHC stimulated, at 5 µM, stronger effect = higher value.
Sequence of G-protein coupled receptor 183 (Homo sapiens) (P32249 whole entry, looked up, the tested form may be a part): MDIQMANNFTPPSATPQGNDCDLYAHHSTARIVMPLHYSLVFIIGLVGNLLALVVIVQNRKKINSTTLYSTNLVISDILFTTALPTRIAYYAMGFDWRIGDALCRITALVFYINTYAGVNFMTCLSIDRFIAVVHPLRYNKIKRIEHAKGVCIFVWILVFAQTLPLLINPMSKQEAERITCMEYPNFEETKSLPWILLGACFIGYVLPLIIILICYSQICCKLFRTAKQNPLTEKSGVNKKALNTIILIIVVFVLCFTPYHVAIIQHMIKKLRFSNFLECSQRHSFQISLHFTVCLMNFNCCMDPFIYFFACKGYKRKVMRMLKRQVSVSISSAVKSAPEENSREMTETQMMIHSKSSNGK

inhibition, inactive:
CCN(CC)S(=O)(=O)c1ccc(Cl)c(C(=O)NC(C)C(c2cccs2)N2CCCC2)c1 (centres undefined) -5.7%, CCCc1ccc(OCC(O)CN2CCN(C(=O)OCC)CC2)cc1 (centres undefined) 22.6%, O=C(COc1ccc(Cl)cc1[N+](=O)[O-])N1CCCCC1 5.52%, O=C(CN1CCN(c2ccc(Cl)cc2)CC1)c1ccccc1 2.55%, c1ccc(CN2CCC(N=C3NN=C(c4ccc5c(c4)OCCO5)CS3)CC2)cc1 6.66%, COc1cccc(-c2cnc(OC(C)(C)C)nc2OC(C)(C)C)c1 -3.37%, COc1ccc(-c2cc(NC=O)c3ncc(-c4cc(OC)c(OC)c(OC)c4)n3c2)c(OC)c1 15.5%, CS(=O)(=O)N1CCc2nc(-c3ccccc3)sc2C1 1.2%, Cc1cccn2c(=O)c3cc(C(=O)NC4CCCCC4)sc3nc12 8.11%, Cc1cccc(NS(=O)(=O)c2ccc(C)c(C(=O)NCc3cccnc3)c2)c1 -2.61%, O=C(NCCc1ccccc1Cl)C1CCC(=O)N(CCCc2ccccc2)C1 (centres undefined) 8.34%, C=CCOc1ccc(/C=C/C(=O)OCC(=O)NC2CCCCCC2)cc1 0.205%, Cc1coc2c(O)cc3c(c12)OC1(N2CCCCC2)C(=O)NCCCC31 (centres undefined) 9.31%, N#C/C(=C\c1ccccc1)c1n[nH]c(Cn2cncn2)n1 -5.28%, CCOC(=O)C1CCN(C(=O)Nc2ccc(C)c(Cl)c2)CC1 8.32%, Cc1ccccc1N1CC(C(=O)Nc2ccc(S(=O)(=O)N3CCCC3)cc2)CC1=O (centres undefined) 7.48%, Cc1ccn2c(=O)c(C(=O)NCCC3=CCCCC3)c(O)nc2c1 -7.12%, COC1=C/C(=C/c2c(N)n3nc(CC(=O)N4CCOCC4)sc3nc2=O)C=CC1=O -0.898%, COC(=O)N/N=C/c1c[n+]([O-])c2ccccc2[n+]1[O-] -1.98%, COc1ccc(N2CCN(C(c3cc4ccc(C)cc4[nH]c3=O)c3nnnn3C3CCCC3)CC2)cc1 (centres undefined) 2.46%, O=C(CN1CCOCC1)Nc1c2c(nc3c1CCC3)CCC2 7.47%, O=C(c1ccc(CS(=O)(=O)c2ccccc2)o1)N1CCN(c2ccccc2)CC1 -5.95%, CC(=O)c1cc(-c2ccccc2)n(CCC(=O)NC2CCCCCC2)c1C -14.6%, CC(=O)N1c2ccc(S(=O)(=O)NCCC(=O)N(C)C3CCCCC3)cc2CC1C (centres undefined) -4.73%, CCS(=O)(=O)N1CCN(C(=O)c2cccs2)CC1 -10.3%, COc1ccc(O)c(/C=N/N=C/c2cccc([N+](=O)[O-])c2)c1 1.28%, Cn1c(=O)cc(SCC(=O)N2CCN(C(=O)c3ccco3)CC2)c2ccccc21 -7.92%, CC1(C(=O)NCc2ccccc2)CSCC(=O)N1CCCn1ccnc1 (centres undefined) 4.35%, COc1ccc(NC(=O)CSc2ncnc3[nH]ncc23)cc1 -1.87%, O=C(CSc1ccc(Cl)cc1)NC1CC1 -0.473%, CC(=O)NC(Cc1ccc(F)c(F)c1)C(=O)NC1CCN(C(=O)c2ccc(C)cc2)CC1 (centres undefined) 1.72%, CO/N=C(/CS(=O)(=O)c1ccc(Br)cc1)c1ccc(OC)cc1 2.11%, O=C(NCCS(=O)(=O)N1CCN(c2ccccc2)CC1)c1cc(=O)c2ccccc2o1 5.68%, CCCn1nc(NC(=O)C(C)C)c2cc3cc(OC)ccc3nc21 16.4%, CCOc1ccccc1N1CCN(C(=O)c2ccc3[nH]c(C)c(C)c3c2)CC1 18.2%, COc1ccc(CCNC(=O)CCn2c(=O)c3ccccc3n(CC(=O)NCC3CCCO3)c2=O)cc1OC (centres undefined) -15.5%, CCc1ccc[n+](-c2nc([O-])sc2C=O)c1 7.04%, O=C1C=C(c2cccc(Cl)c2)C[C@@H](c2ccc(F)cc2)C1 22.1%, CCCNC(=O)N1CCN(C(=O)NCCC)CC1 -0.62%, COc1ccc(-c2nc3c(s2)CCc2onc(-c4ccc(OC)cc4)c2-3)cc1 -3.33%, [O-][n+]1onc2c1CCc1[nH]c(-c3ccccc3)nc1-2 3.97%, Cn1c(CC2Sc3ccccc3NC2=O)nnc1SCC(=O)c1ccc(Cl)cc1 (centres undefined) 3.76%, C/C(Cl)=C\Cn1c(Nc2cccc(C)c2)nc2c1c(=O)n(C)c(=O)n2C 22.8%, CCC1NC(=O)c2cccnc2-n2c1nc1ccc(C)cc1c2=O (centres undefined) -1.36%, COC(=O)c1ccc(COC(=O)c2cnc(Cl)c(Cl)c2)cc1 4.66%, CC(C)CCNC(=O)CCNS(=O)(=O)c1ccc(Cl)cc1 -4.48%, Cc1ccccc1C(CC(=O)c1cccs1)C(C#N)C#N (centres undefined) -15.3%, COC(=O)[C@]12CCCCC=C1N(Cc1ccc3c(c1)OCO3)C(=O)[C@H](CC(=O)NCc1cccs1)C2 0.7%, COc1ccc2c(c1)c1nc3n(c(=O)c1n2CC(=O)Nc1ccccc1)CCS3 8.84%, COC(=O)c1cccc(NS(C)(=O)=O)c1 1.19%, Cc1ccc2oc(=O)c3cnn(CC(=O)N4CCN(c5ccccn5)CC4)c3c2c1 14.3%, Cc1nnc(SC(C)C(=O)c2c[nH]c3ccccc23)n1C1CC1 (centres undefined) -6.27%, O=C(O)C1C2C=CC(C2)C1C(=O)NCc1ccccc1 (centres undefined) -5.43%, O=C(C1CCN(S(=O)(=O)c2cnc[nH]2)CC1)N1CCN(Cc2ccc3c(c2)OCO3)CC1 -0.0388%, Nc1nc(SCC(=O)N2CCN(S(=O)(=O)c3ccc(Cl)cc3)CC2)n[nH]1 -6.16%, COc1ccc(N2CCN(C(=O)COc3ccc4c(C)cc(=O)oc4c3)CC2)cc1 -7.37%, Cn1nnnc1SCC(=O)N1CCN(C(c2ccccc2)c2ccccc2)CC1 36.1%, Cc1c(Br)ccc(NC(=O)COc2ccccc2C(N)=O)c1C -2.44%, CCOC(=O)[C@]12CCCC=C1N(Cc1cccc3ccccc13)C(=O)[C@H](CC(=O)NCC13CC4CC(CC(C4)C1)C3)C2 16.6%, CCn1c(C)c(C)c2cc(C(=O)N3CCN(c4cccc(C)c4C)CC3)ccc21 15.1%, Cc1cc(C)c(C#N)c(SCc2ccc3c(c2)OCO3)n1 -1.67%, COc1ccc(Nc2ncc(C(=O)N3CCN(c4ccccc4OC)CC3)c3ccccc23)cc1 -13.1%, Cc1cc2nc3n(c2cc1C)CC1CC(C(=O)NCCC(C)C)N(C)C31 (centres undefined) 6.24%, O=C(CSCc1ccc([N+](=O)[O-])cc1)NCCSCc1ccccc1 3.17%, CC(Sc1nncn1C)C(=O)Nc1ccccc1-c1ccccc1 (centres undefined) -4.03%, COC(=O)C[C@@H]1C=C[C@@H](NC(=O)c2ccc3c(c2)OCO3)[C@@H](CO)O1 0.556%, Nc1nc(SCC(=O)NN(c2ccccc2)c2ccccc2)n[nH]1 -1.98%, COc1ccc([N+](=O)[O-])cc1NC(=O)CC1SC(=Nc2cccc(C)c2C)N(/N=C(\C)c2ccc(C)cc2)C1=O (centres undefined) 3.23%, O=C(Nc1ccc(S(=O)(=O)N2CCCCC2)cc1)C1CCN(C(=O)c2ccc(F)cc2)CC1 17%, COc1cccc(C2=CC(=O)C[C@H](c3ccc(OC)c(OC)c3)C2)c1 10.2%, CC(=O)c1ccc(OCC(=O)N(C)C2CCS(=O)(=O)C2)cc1 (centres undefined) -3.69%, CCOC(=O)C1CCCN(C(=O)Cn2ncc3c(=O)oc4ccc(C)cc4c32)C1 (centres undefined) -3.84%, CN(CC(=O)NC1CCN(Cc2ccccc2)CC1)S(=O)(=O)c1ccc(Cl)s1 1.99%, O=C(CN1C(=O)NC2(CCCCC2)C1=O)N1CCN(C(=O)c2cccs2)CC1 -15.2%, Cc1c(C)c2ccc(OCC(=O)N3CCN(c4cccc(Cl)c4)CC3)cc2oc1=O 11.5%, COc1ccc(OC)c(/C=C/C(=O)c2ccc3c(c2)OCO3)c1 8.22%, COC(=O)[C@]12CCCCC=C1N(Cc1ccc3c(c1)OCO3)C(=O)[C@H](CC(=O)N1CCOCC1)C2 6.39%

inhibition, active:
CCN(CC(=O)NCc1cccs1)C(=O)/C=C/c1ccc(C)cc1 92%, c1ccc(C(c2ccccc2)N2CCN(Cc3nnnn3C3CCCCC3)CC2)cc1 60.9%, Cc1cccc(-n2c(O)c(C=Nc3ccccc3N)c(=O)[nH]c2=O)c1 95.3%, CC(C)Cc1ccc(-c2cc3nc(NCc4cccc(Cl)c4)ccn3n2)cc1 47.4%, COc1ccc(C(c2nnnn2C2CCCC2)N2CCN(C/C=C/c3ccccc3)CC2)cc1 (centres undefined) 54.1%, O=C(CC(c1ccccc1)c1ccccc1)NCC(O)c1ccc([N+](=O)[O-])cc1 (centres undefined) 68.3%, O=C(Nc1ccc(S(=O)(=O)N2CCCCC2)cc1)C1CC(=O)N(c2ccc(F)cc2)C1 (centres undefined) 45.7%, Cc1cc(C)c(C#N)c(SCc2[nH]nc3c2C(c2ccccc2)C(C#N)=C(N)O3)n1 (centres undefined) 63.3%, COc1ccccc1N1CCN(C(=O)c2cc(-c3ccc(Br)cc3)on2)CC1 50%, COc1ccc(-c2cc(C3CCN(c4ncccc4[N+](=O)[O-])CC3)[nH]n2)cc1 37.5%, Cc1cccc(N=C2NC(=O)/C(=C/c3cn(C)c4ccccc34)S2)c1 45%, COc1ccc(OCC(=O)N2CCN(C(=O)COc3ccccc3)CC2)cc1 50.8%, COc1ccc([C@H]2CC(=O)C=C(c3ccc(C)cc3)C2)cc1 81.1%, CC(C)OC(=O)CN1C(=O)C(=O)c2ccccc21 54.2%, Cc1ccc(OCCNC(=O)CCNS(=O)(=O)c2ccc(Br)cc2)cc1 45.9%, Cc1ccc(SCC(=O)N2CCN(c3ccc(F)cc3)CC2)cc1 62.9%, O=C(CSc1ccccc1)Nc1cc(Cl)ccc1Oc1ccccc1 63.2%
